Assay results from PubChem BioAssay (NCATS).
Records with an inconclusive call do not appear. A call without a number means that no potency is given here. Values without a mark were called inactive. Calls of active or inactive are those of the source. Calls come from the whole dose curve; as a rule, active = well fitted inhibition curve with a large enough effect; inconclusive = small, poorly fitted or top-dose-only effect; inactive = flat fitted curve, though single readings scatter.

tested on: Zika virus NS2B-NS3 protease; assay: Primary screen GU AMC qHTS for Zika virus inhibitors (AID 1347154); conditions: Zika NS2B-NS3 unlinked protease, AMC fluorogenic substrate; series mostly up to 54.1 µM; note: nearly all actives have a fitted effect of over 70% in size
Description: Avindra Nath, Ph.D., National Institute of Neurological Disorders and Stroke (NINDS), Bethesda, MD
Radhakrishnan Padmanabhan, Ph.D., Georgetown University (GU), Washington D.C.
Zika Virus causes congenital defects, including microcephaly and is associated with Guillain-Barre syndrome, eningoencephalitis and myelitis in infected adult. […] Using a target-based approach, we hope to establish a screening paradigm to uncover novel, cell-active NS2B-NS3 protease (Zika Virus) specific inhibitors from NCATS' collection of small molecules using qHTS.
Early Translation Branch (ETB)
National Center for Advancing Translational Sciences (NCATS), Rockville, MD
National Institute of Health (NIH), Bethesda, Maryland
Padmanabhan lab provided the NS2B hydrophilic domain and NS3 protease domain in a noncovalent complex used for the unlinked assay. Control compound aprotinin is obtained from Thermo Scientific (#78432; Waltham, Massachusetts). NS2B-NS3 AMC substrate (Bz-Nle-Lys-Arg-Arg-AMC; Nle-KRR-AMC) purchased from Bachem (#I-1995; Torrance, CA). Ac-VKTGKR-AMC purchased from Genscript or Bachem, Ac-FAAGKR-AMC purchased from Genscript, Ac-GLVKRR-AMC purchased from Genscript, Ac-LKKR-AMC purchased from Genscript.
GU AMC unlinked NS2B-NS3 protease qHTS protocol
Briefly, 3 microL of Zika virus unlinked NS2B-NS3 protease (25 nM for linked final concentration), in assay buffer (10 mM Tris-HCl pH 8.0 with 0.01% Tween 20) was dispensed into a 1,536-well solid-bottom black plate (Greiner Bio One, Monroe, NC). […] Plates were then read immediately on a ViewLux High-throughput CCD imager (PerkinElmer, Waltham, MA) equipped with standard UV fluorescence optics (340(30) nm excitation, 450(20) nm emission) then incubated (room temperature, protected from light) for 15 minutes (~20% conversion). The change in fluorescence intensity over the 15-minute reaction period was normalized against no-inhibitor and no-enzyme controls and the resulting percent inhibition data were fitted to a 4-parameter Hill equation. Aprotinin was used as the intraplate control.

How did the Potency turn out when `CC(O)CN(CCN(CC(C)O)CC(C)O)CC(C)O` (stereo not given) was run?
The Potency was “inactive”.

Which Potency does the source give for `CC(=O)O[C@@]12CO[C@@H]1C[C@H](O)[C@@]1(C)C(=O)[C@H](O)C3=C(C)[C@@H](OC(=O)[C@H](O)[C@@H](NC(=O)OC(C)(C)C)c4ccccc4)C[C@@](O)([C@@H](OC(=O)c4ccccc4)[C@H]21)C3(C)C` here?
The Potency was “inactive”.

Which Potency does the source give for `CN1[C@@H]2CC[C@H]1CC(OC(=O)C(O)c1ccccc1)C2` (stereo not given in full) here?
The Potency was “inactive”.

For `CNCC(O)c1ccc(O)c(O)c1` (stereo not given), which Potency is on record?
The Potency was “inactive”.

Which Potency does the source give for `C=CCn1c(=O)n([C@@H]2O[C@H](CO)[C@@H](O)[C@H]2O)c2nc(N)[nH]c(=O)c21` here?
Its Potency is “inactive”.

For `CC(C)(C)C(=O)C(Oc1ccc(Cl)cc1)n1ccnc1` (stereo not given), which Potency is on record?
Its Potency is “inactive”.

Which Potency does the source give for `C[C@]12C[C@H](O)[C@H]3[C@@H](CCC4=CC(=O)CC[C@@]43C)[C@@H]1CC[C@@H]2C(=O)CO` here?
Its Potency is “inactive”.

For `CCN(CC)C(=O)Nc1ccc(OCC(O)CNC(C)(C)C)c(C(C)=O)c1` (stereo not given), which Potency is on record?
Its Potency is “inactive”.

`COc1ccc(S(=O)(=O)Nc2nnc(CC(C)C)s2)cc1` was tested. Which Potency did it give?
The Potency was “inactive”.

How did the Potency turn out when `CNC(=O)Oc1ccc2c(c1)[C@]1(C)CCN(C)[C@@H]1N2C` was run?
Its Potency is “inactive”.

With `O=c1cc[nH]c(=S)[nH]1` as the compound, how does the Potency read?
Its Potency is “inactive”.

For `Nc1ccc(S(=O)(=O)Nc2nccs2)cc1`, which Potency is on record?
Its Potency is “inactive”.

How did the Potency turn out when `OC[C@H]1O[C@@H](O[C@@H]2[C@@H](CO)O[C@](O)(CO)[C@H]2O)[C@H](O)[C@@H](O)[C@H]1O` was run?
Its Potency is “inactive”.

`C[C@](N)(Cc1ccc(O)cc1)C(=O)O` was tested. Which activity change, negative = inhibition did it give?
The activity change, negative = inhibition was -1.38% [at 4.99 µM].

With `CCCCCCCCCCCCOS(=O)(=O)O` as the compound, how does the Potency read?
Its Potency is “inactive”.

For `CN(N=O)C(=O)N[C@@H]1[C@@H](O)[C@H](O)[C@@H](CO)O[C@@H]1O`, which Potency is on record?
The Potency was “inactive”.

For `Nc1nc2c(ncn2CCC(CO)CO)c(=O)[nH]1`, which Potency is on record?
The Potency was “inactive”.

How did the Potency turn out when `NC(=O)NC(=O)Cc1ccccc1` was run?
Its Potency is “inactive”.

Which Potency does the source give for `CCCCOc1cc(C(=O)OCCN(CC)CC)ccc1N` here?
The Potency was “inactive”.

With `CN(C)CCCN1c2ccccc2Sc2ccc(Cl)cc21` as the compound, how does the Potency read?
The Potency was “inactive”.

Which Potency does the source give for `O=C1O[C@H](CO)[C@@H](O)[C@H](O)[C@H]1O` here?
Its Potency is “inactive”.

How did the Potency turn out when `O=C(Oc1ccccc1C(=O)O)c1ccccc1O` was run?
Its Potency is “inactive”.

With `C[C@H]1O[C@@H](n2cc(F)c(=O)[nH]c2=O)[C@H](O)[C@@H]1O` as the compound, how does the Potency read?
The Potency was “inactive”.

How did the Potency turn out when `CCn1cc(C(=O)O)c(=O)c2cnc(N3CCNCC3)nc21` was run?
The Potency was “inactive”.

For `NS(=O)(=O)c1cc2c(cc1C(F)(F)F)NC(Cc1ccccc1)NS2(=O)=O` (stereo not given), which Potency is on record?
Its Potency is “inactive”.

Which Potency does the source give for `CCOC(=O)c1ccc(O)cc1` here?
Its Potency is “inactive”.

For `COc1cc(C)c(Cc2cnc(N)nc2N)cc1OC`, which Potency is on record?
The Potency was “inactive”.

For `CC(O)COc1ccccc1` (stereo not given), which Potency is on record?
Its Potency is “inactive”.

Which Potency does the source give for `Cc1ccc(C(C)C)cc2c(C)ccc1-2` here?
Its Potency is “inactive”.

How did the Potency turn out when `CC1(C)S[C@@H]2[C@H](NC(=O)Cc3ccccc3)C(=O)N2[C@H]1C(=O)O` (tested in a mixture with another compound) was run?
Its Potency is “inactive”.

With `Nc1ccc(S(=O)(=O)Nc2ccc(Cl)nn2)cc1` as the compound, how does the Potency read?
The Potency was “inactive”.

`CC1(C)CO[C@@H](CC(=O)O)CN1` was tested. Which Potency did it give?
The Potency was “inactive”.

How did the Potency turn out when `CCC(=O)Nc1ccc(O)cc1` was run?
Its Potency is “inactive”.

How did the Potency turn out when `COc1ccc(Cl)cc1C(=O)NCCc1ccc(S(=O)(=O)NC(=O)NC2CCCCC2)cc1` was run?
Its Potency is “inactive”.

Which Potency does the source give for `N[C@@H](CSCCCO)C(=O)O` here?
The Potency was “inactive”.

Which Potency does the source give for `CC(C)(C)NCC(O)COc1ccc(NC(=O)NC2CCCCC2)cc1` (stereo not given) here?
The Potency was “inactive”.

How did the Potency turn out when `NC1[C@H]2CN(c3nc4c(cc3F)c(=O)c(C(=O)O)cn4-c3ccc(F)cc3F)C[C@@H]12` (stereo not given in full) was run?
Its Potency is “inactive”.

With `CN1CCCCC1CCN1c2ccccc2Sc2ccc(S(C)=O)cc21` (stereo not given) as the compound, how does the Potency read?
Its Potency is “inactive”.

How did the Potency turn out when `CCCOC(=O)c1ccccc1` was run?
The Potency was “inactive”.

Which Potency does the source give for `COc1ccc2[nH]c(S(=O)Cc3ncc(C)c(OC)c3C)nc2n1` (stereo not given) here?
Its Potency is “inactive”.
